PubChem BioAssay (EPA / NIEHS)
Where “and” joins values, the source holds several entries; their conditions need not be identical. Identical values can stand only once. The source holds several records for some structures; these can differ, active in one and inactive in another. Calls of active or inactive are those of the source. How the source made its calls: active means hit-call score of the fitted dose curve at least 0.9, where 1 is the maximum; inactive means score below 0.9.

Tests used:
[1] = read-out: Vascular endothelial growth factor receptor 2 (Homo sapiens) (UniProt P35968); assay: BSK_4H_VEGFRII: BioMAP Diversity Plus: 4H Assay for Vascular endothelial growth factor receptor 2 (VEGFR2) Biomarker Activity (AID 2283031); details: primary human endothelial cells (HUVEC); actives raise or lower the signal;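 on AC50: cell-surface VEGFR2 protein level quantified by ELISA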
Procedure, shortened: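 ELISA read-out of VEGFRII in primary human umbilical vein endothelium, taken 24 h after chemical treatment. Responses are expressed relative to DMSO, with bidirectional fitting.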

[2] = read-out: Human Leukocyte Antigen - DR isotype (HLADR), HLA-DRA (gene 3122); assay: BSK_BE3C_HLADR: BioMAP Diversity Plus: BE3C Assay for Human Leukocyte Antigen - DR isotype (HLADR) Biomarker Activity (AID 2283032); details: primary human bronchial epithelial cells; actives raise or lower the signal
Procedure, shortened: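 Chemicals are dosed onto BE3C bronchial epithelial cultures of human origin and left 24 h. HLA-DR is then measured by ELISA, and the endpoint is fitted in both directions using DMSO as the activity baseline.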

[3] = read-out: Vascular cell adhesion molecule 1 (VCAM1), VCAM1 (gene 7412); assay: BSK_4H_VCAM1: BioMAP Diversity Plus: 4H Assay for Vascular cell adhesion molecule 1 (VCAM1) Biomarker Activity (AID 2283033); details: primary human endothelial cells (HUVEC); actives raise or lower the signal
Procedure, shortened: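 Chemicals are added to primary human umbilical vein endothelial cells. After 24 h, VCAM-1 levels are measured by ELISA. Values come from bidirectional fitting referenced to DMSO.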

[4] = read-out: Interferon-gamma inducible Protein 10 (IP10), CXCL10 (gene 3627); assay: BSK_BE3C_IP10: BioMAP Diversity Plus: BE3C Assay for Interferon-gamma inducible Protein 10 (IP10) Biomarker Activity (AID 2283034); details: primary human bronchial epithelial cells; actives raise or lower the signal
Procedure, shortened: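 IP-10 quantified by ELISA serves as the endpoint. Cells: primary human bronchial epithelium, read 24 h after compound addition. Activity is derived by bidirectional fitting with DMSO as negative control.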

[5] = read-out: Monokine induced gamma interferon (MIG), CXCL9 (gene 4283); assay: BSK_BE3C_MIG: BioMAP Diversity Plus: BE3C Assay for Monokine induced gamma interferon (MIG) Biomarker Activity (AID 2283035); details: primary human bronchial epithelial cells; actives raise or lower the signal
Procedure, shortened: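 ELISA quantified MIG after 24 h exposure of primary bronchial epithelial cultures, analysed in both directions relative to DMSO. Cytotoxicity tracked in parallel cultures by sulforhodamine B staining.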

[6] = read-out: Transforming growth factor beta 1 (TGFb1), TGFB1 (gene 7040); assay: BSK_BE3C_TGFb1: BioMAP Diversity Plus: BE3C Assay for Transforming growth factor beta 1 (TGFb1) Biomarker Activity (AID 2283036); details: primary human bronchial epithelial cells; actives raise or lower the signal
Procedure, shortened: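 Bronchial epithelial primary cells are treated with test chemical, then TGF-b1 is quantified by ELISA after 24 hours. Values derive from bidirectional fitting against DMSO, with cytotoxicity checked by SRB staining in parallel cultures.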

[7] = read-out: Plasminogen activator inhibitor-1 (PAI1), SERPINE1 (gene 5054); assay: BSK_BE3C_PAI1: BioMAP Diversity Plus: BE3C Assay for Plasminogen activator inhibitor-1 (PAI1) Biomarker Activity (AID 2283037); details: primary human bronchial epithelial cells; actives raise or lower the signal
Procedure, shortened: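 Values derive from bidirectional fitting against DMSO baseline of PAI-1 levels, measured by ELISA in human bronchial epithelial cells 24 h after compound addition.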

[8] = read-out: urokinase plasminogen activator (uPA), PLAU (gene 5328); assay: BSK_BE3C_uPA: BioMAP Diversity Plus: BE3C Assay for urokinase plasminogen activator (uPA) Biomarker Activity (AID 2283038); details: primary human bronchial epithelial cells; actives raise or lower the signal
Procedure, shortened: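 Bronchial epithelial cells (human, primary); chemical 24 h; uPA by ELISA; bidirectional fit vs DMSO. SRB (0.1%, after 10% TCA fixation, 560 nm) in parallel cultures for cytotoxicity.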

[9] = read-out: Urokinase-type plasminogen activator receptor (uPAR), PLAUR (gene 5329); assay: BSK_BE3C_uPAR: BioMAP Diversity Plus: BE3C Assay for Urokinase-type plasminogen activator receptor (uPAR) Biomarker Activity (AID 2283039); details: primary human bronchial epithelial cells; actives raise or lower the signal
Procedure, shortened: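 Steps: dose human primary bronchial epithelial cells, incubate 24 h, measure uPAR by ELISA, then fit gain- or loss-of-signal response bidirectionally relative to DMSO.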

[10] = read-out: Interleukin-6 (IL6), IL6 (gene 3569); assay: BSK_CASM3C_IL6: BioMAP Diversity Plus: CASM3C Assay for Interleukin-6 (IL6) Biomarker Activity for (AID 2283040); details: primary human coronary artery smooth muscle cells; actives raise or lower the signal
[11] = read-out: Tissue plasminogen activator (tPA), PLAT (gene 5327); assay: BSK_BE3C_tPA: BioMAP Diversity Plus: BE3C Assay for Tissue plasminogen activator (tPA) Biomarker Activity (AID 2283041); details: primary human bronchial epithelial cells; actives raise or lower the signal
Procedure, shortened: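 Gain- or loss-of-signal in tPA, measured by ELISA, derived by bidirectional fitting against DMSO. Cells: human primary bronchial epithelial; read at 24 h after chemical dosing.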

[12] = read-out: Interleukin-8 (IL8), CXCL8 (gene 3576); assay: BSK_CASM3C_IL8: BioMAP Diversity Plus: CASM3C Assay for Interleukin-8 (IL8) Biomarker Activity (AID 2283042); details: primary human coronary artery smooth muscle cells; actives raise or lower the signal;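 further: IL-8 protein level quantified by ELISA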
[13] = read-out: Human Leukocyte Antigen - DR isotype (HLADR), HLA-DRA (gene 3122); assay: BSK_CASM3C_HLADR: BioMAP Diversity Plus: CASM3C Assay for Human Leukocyte Antigen - DR isotype (HLADR) Biomarker Activity (AID 2283043); details: primary human coronary artery smooth muscle cells; actives raise or lower the signal;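 further: cell-surface HLA-DR protein level quantified by ELISA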
[14] = read-out: Macrophage colony-stimulating factor (MCSF), CSF1 (gene 1435); assay: BSK_CASM3C_MCSF: BioMAP Diversity Plus: CASM3C Assay for Macrophage colony-stimulating factor (MCSF) Biomarker Activity (AID 2283044); details: primary human coronary artery smooth muscle cells; actives raise or lower the signal;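 further: M-CSF protein amount quantified by ELISA after 24 h exposure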
[15] = read-out: Low-density lipoprotein receptor (LDLR), LDLR (gene 3949); assay: BSK_CASM3C_LDLR: BioMAP Diversity Plus: CASM3C Assay for Low-density lipoprotein receptor (LDLR) Biomarker Activity (AID 2283045); details: primary human coronary artery smooth muscle cells; actives raise or lower the signal;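 further: LDLR protein level on the cell surface quantified by ELISA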
[16] = read-out: Monocyte Chemoattractant Protein-1 (MCP1), CCL2 (gene 6347); assay: BSK_CASM3C_MCP1: BioMAP Diversity Plus: CASM3C Assay for Monocyte Chemoattractant Protein-1 (MCP1) Biomarker Activity (AID 2283046); details: primary human coronary artery smooth muscle cells; actives raise or lower the signal;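 further: MCP-1 level quantified by ELISA 24 h after dosing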
[17] = BSK_CASM3C_Proliferation: Cell Proliferation Assessment in the BioMAP Diversity Plus: CASM3C Assay (AID 2283047); details: primary human coronary artery smooth muscle cells;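 further: sulforhodamine B total protein stain as relative cell number at 560 nm; sub-confluent cells exposed 48 h before staining; fitted both ways against DMSO so gain or loss of cell number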
[18] = read-out: Monokine induced gamma interferon (MIG), CXCL9 (gene 4283); assay: BSK_CASM3C_MIG: BioMAP Diversity Plus: CASM3C Assay for Monokine induced gamma interferon (MIG) Biomarker Activity (AID 2283048); details: primary human coronary artery smooth muscle cells; actives raise or lower the signal;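 further: MIG protein level measured by ELISA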
[19] = read-out: serum amyloid A (SAA), SAA1 (gene 6288); assay: BSK_CASM3C_SAA: BioMAP Diversity Plus: CASM3C Assay for serum amyloid A (SAA) Biomarker Activity (AID 2283049); details: primary human coronary artery smooth muscle cells; actives raise or lower the signal;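 further: SAA protein level quantified by ELISA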
[20] = BSK_CASM3C_SRB: Viability Assessment in the BioMAP Diversity Plus: CASM3C Assay (AID 2283050); details: primary human coronary artery smooth muscle cells;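 further: total protein by SRB staining as cytotoxicity measure in parallel cultures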

Measured: AC50

O=C(O)C(Cl)(Cl)Cl
inactive: [1] | [2] | [3] | [4] | [5] | [6] | [7] | [8] | [9] | [10] | [11] | [12] | [13] | [14] | [15] | [16] | [17] | [18] | [19] | [20]

O=C(O)C(F)(F)C(F)(F)C(F)(F)C(F)(F)C(F)(F)C(F)(F)C(F)(F)C(F)(F)C(F)(F)C(F)(F)F
active: [2] 9.29 µM and 4.71 µM and 4.92 µM | [3] 33.2 µM | [4] 8.5 µM and 2.27 µM and 2.29 µM | [5] 13.8 µM and 5.09 µM and 5.56 µM | [6] 8.28 µM | [7] 12.3 µM and 2.33 µM and 1.73 µM | [8] 11.6 µM and 6.21 µM and 5.27 µM | [9] 26 µM and 5.6 µM and 5.59 µM | [11] 7.65 µM and 5.33 µM | [13] 19.1 µM
inactive: [1] | [3] | [10] | [11] | [12] | [13] | [14] | [15] | [16] | [17] | [18] | [19] | [20]

CCOC(=O)/C=C(C)/C=C/C[C@@H](C)CCCC(C)C
active: [1] 33 µM | [2] 20 µM | [3] 30.6 µM | [4] 20 µM | [5] 30 µM | [6] 20 µM | [8] 20 µM | [9] 20 µM | [10] 30.7 µM | [11] 9.78 µM | [13] 18.5 µM | [14] 26.6 µM | [15] 27.2 µM | [16] 31.9 µM | [17] 29 µM | [18] 30 µM | [19] 33.1 µM | [20] 31 µM
inactive: [7] | [12]

O=C(Nc1ccc2[nH]ccc2c1)c1cc2cc(F)ccc2n1Cc1cccc(F)c1
active: [1] 8.6 µM | [2] 5.82 µM | [3] 8.66 µM | [4] 8.41 µM | [5] 8.22 µM | [7] 5.51 µM | [9] 6.74 µM | [10] 33.5 µM | [11] 5.75 µM | [12] 23.6 µM | [13] 17.8 µM | [14] 33.7 µM | [15] 14.6 µM | [16] 31.6 µM | [17] 21.1 µM | [18] 31.2 µM | [19] 36.7 µM | [20] 28.1 µM
inactive: [6] | [8]

C=CC(=O)OCCCCCC(C)C
inactive: [1] | [2] | [3] | [4] | [5] | [6] | [7] | [8] | [9] | [10] | [11] | [12] | [13] | [14] | [15] | [16] | [17] | [18] | [19] | [20]

CCOP(=S)(OCC)SCSP(=S)(OCC)OCC
inactive: [1] | [2] | [3] | [4] | [5] | [6] | [7] | [8] | [9] | [10] | [11] | [12] | [13] | [14] | [15] | [16] | [17] | [18] | [19] | [20]

C[C@]12CCC(=O)C[C@@H]1CC[C@@H]1[C@@H]2CC[C@]2(C)[C@@H](O)CC[C@@H]12
inactive: [1] | [2] | [3] | [4] | [5] | [6] | [7] | [8] | [9] | [10] | [11] | [12] | [13] | [14] | [15] | [16] | [17] | [18] | [19] | [20]

O=c1[nH]c(=O)[nH]c(=O)[nH]1
inactive: [1] | [2] | [3] | [4] | [5] | [6] | [7] | [8] | [9] | [10] | [11] | [12] | [13] | [14] | [15] | [16] | [17] | [18] | [19] | [20]

O=C(O)C(F)(F)C(F)(F)C(F)(F)C(F)(F)C(F)(F)C(F)(F)F
inactive: [1] | [2] | [3] | [4] | [5] | [6] | [7] | [8] | [9] | [10] | [11] | [12] | [13] | [14] | [15] | [16] | [17] | [18] | [19] | [20]

O=Cc1cccc(Oc2ccccc2)c1
inactive: [1] | [2] | [3] | [4] | [5] | [6] | [7] | [8] | [9] | [10] | [11] | [12] | [13] | [14] | [15] | [16] | [17] | [18] | [19] | [20]

CC(=O)C(Cl)C(=O)N(C)C (stereo not drawn)
inactive: [1] | [5] | [6] | [7] | [8] | [9] | [10] | [12] | [15] | [16] | [18] | [19] | [20]
active: [2] 26.9 µM | [3] 24.3 µM | [4] 20 µM | [11] 20 µM | [13] 10.1 µM | [14] 16.3 µM | [17] 35.5 µM

CCOP(=S)(OCC)Oc1ccc(S(C)=O)cc1 (stereo not drawn)
inactive: [1] | [2] | [3] | [4] | [5] | [6] | [7] | [8] | [9] | [10] | [11] | [12] | [13] | [14] | [15] | [16] | [17] | [18] | [19] | [20]
